Molecules are shown by their SMILES. A number with no mark means an inactive call. The rule behind the calls is not given here.

The target of the test is Pantothenate synthetase (Mycobacterium tuberculosis (strain ATCC 25618 / H37Rv)) (UniProt P9WIL5). As to the kind of experiment: Recombinant Mtb pantothenate synthetase (PanC) inhibitors, coupled enzyme, confirmatory (AID 375).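 Note: 0% = full reaction with vehicle and 100% = no enzyme background.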 As to conditions: coupled enzyme assay; at 10 µM, stronger effect = higher value.
Pantothenate synthetase (Mycobacterium tuberculosis (strain ATCC 25618 / H37Rv)), sequence (P9WIL5 whole entry, looked up): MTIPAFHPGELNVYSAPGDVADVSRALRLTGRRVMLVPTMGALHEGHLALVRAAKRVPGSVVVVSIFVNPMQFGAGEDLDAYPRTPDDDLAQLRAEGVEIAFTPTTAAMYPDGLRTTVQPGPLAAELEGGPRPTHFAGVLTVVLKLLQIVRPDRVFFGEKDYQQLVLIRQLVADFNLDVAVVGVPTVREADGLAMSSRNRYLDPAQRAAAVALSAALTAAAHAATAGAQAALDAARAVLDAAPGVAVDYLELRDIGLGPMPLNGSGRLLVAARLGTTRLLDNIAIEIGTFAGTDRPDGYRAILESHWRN
`CCN(Cc1nc2ccccc2c(=O)[nH]1)Cc1cc(=O)oc2cc(C)c(C)cc12`: the inhibition (commonly the relative decrease from the control value, in per cent) was 0%. As to `CCOC(=O)c1ccc(NC(=O)Cn2cc3c(n2)CCC(C)C3)cc1` (stereo not drawn), the inhibition was 8%. The result for `CCNC(=O)C1CC(=O)N(Cc2ccc3c(c2)OCO3)C(=Nc2ccc(F)cc2)S1` (stereo not drawn) reads 0%; that for `Cc1cccc(-c2c3c(=O)n(C)c(=O)n(C)c3cn2-c2ccc(O)cc2)c1`, 0%. For the molecule `Cc1cc(C)n(-c2ccc(C(=O)Oc3ccc4c(c3)OCO4)cc2)n1`, the inhibition is 1%.

Turning to `CC(=O)Nc1cccc(OCC(O)Cn2cnc3ccccc32)c1` (stereo not drawn), the inhibition is 0%. Turning to `Fc1c(F)c(F)c(CSc2nc3ccccc3[nH]2)c(F)c1F`, the inhibition was 3%. The result for `CSC1=C(C#N)C(c2ccc(C)cc2)C2=C(CCCC2=O)N1` (stereo not drawn) reads 0%; that for `CCCC(=O)Nc1ccc(NC(=O)c2cccs2)cn1`, 5%; that for `O=C(Nc1ccc2c(c1)nc1n2CCN(Cc2ccccc2)C1)c1cccs1`, 0%. The result for `O=C(Nc1ccc(N2CCCC2)cc1)c1ccc(Br)o1` reads 0%.

With `Cc1ccc(C(C)C)c(OCCn2c(=O)oc3ccccc32)c1`, the inhibition is 0%. The result for `CCOC(=O)N1CCC(N2C(=O)c3ccccc3C2Nc2cccnc2)CC1` (stereo not drawn) reads 4%; that for `CCOC(=O)C1=C(C)Nc2nnnn2C1c1c[nH]c2ccccc12` (stereo not drawn), 3%; that for `CCCOc1cc(C)c(S(=O)(=O)N2CCN(C)CC2)cc1C`, 4%. The figure for `C=CCn1c(N)c(C(=O)OC(C)(C)C)c2nc3ccccc3nc21` is 1%; for `CCn1c(=O)cc(SCC(=O)NCC2CCCO2)c2ccccc21` (stereo not drawn) it is 6%; for `CCOC(=O)c1cc2sc(C)cc2n1CC(=O)Nc1cccc(C)c1C` it is 0%.

`Cc1nnc(NCCc2ccccc2)n(N)c1=O`: the inhibition is 5%. The figure for `CC(C)C[C@H]1C(=O)N2CCC[C@H]2[C@]2(O)O[C@](NC(=O)[C@@H]3C=C4c5cccc6[nH]c(Br)c(c56)CC4N(C)C3)(C(C)C)C(=O)N12` (stereo partly drawn) is 4%; for `CCCCc1cc(=O)oc2c(CN3CCCC3)c(O)c(Cl)cc12` it is 7%. The figure for `CNS(=O)(=O)c1cccc(C(=O)OCC(=O)c2cc(C)n(-c3ccc4c(c3)OCO4)c2C)c1` is 0%; for `COc1ccc(C(CNC(=O)c2cc(C)oc2C)N2CCOCC2)cc1` (stereo not drawn) it is 0%.

The values above are taken from PubChem BioAssay.
